An excerpt weighted towards active compounds, which were near 8% of everything screened.
Pyk2 oligo antag: antagonists of Pyk2 self-association, primary screen, Q293 cells, FERM NanoBiT luminescence, HTS; z-score (the deposit names both 25 µM and 10 µM); 0.83% of 99,000 active; Protein-tyrosine kinase 2-beta (Homo sapiens), Q14289; AID 1347419, 2020; active compounds read low;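 active = Z-score of -3 or lower, scaled per plate to the spread of control and sample wells; inactive = z-score above -3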;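 also: negative z-score means lost luminescence so less FERM oligomerization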
PostGolgi yeast: phenotypic screen on post-Golgi transport, primary screen | post-Golgi transport phenotypic cell assay | inhibition, % at 10 µM | 0.9% of 98,000 active | AID 739, 2007;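 also: yeast cells grown in 1536-well plates; yeast grown about 18 h at 30C before absorbance read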
PostGolgi ctrl: growth inhibition of yeast control strain, primary screen, counter-screen for post-Golgi transport modulator project. efflux-deficient yeast background strain, growth absorbance A615, 16 h. inhibition, % at 10 µM. 5% of 98,000 active
Cav32 inh: Cav3.2 calcium influx blockers – cell-based, Fluo-4 calcium fluorescence, FDSS, MLSMR library, primary screen. Voltage-dependent T-type calcium channel subunit alpha-1H (Homo sapiens), O95180. Cav3.2-expressing cells; active compounds read low. AID 449739, 2010. B-score at 10 µM. 4% of 100,000 active;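 active = single-dose well whose peak fluorescence ratio is a statistical outlier from its plate by either plate-standardised score or position-corrected B-score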
Starred values were filed as active, the others as inactive; nt = no result given. Rule as the data show it, unless noted: active = inhibition above about 30%; inactive = the rest.

SMILES	Pyk2 oligo antag	PostGolgi yeast	PostGolgi ctrl	Cav32 inh
O=C(c1ccc(Cl)cc1)N1CCCC(c2ccccc2)=N1	-1.23	13.9	36.0*	-1.83
COc1ccc(/C=C/C(=O)c2ccc(NC(=O)c3cccs3)cc2)cc1OC	-0.74	-8.5	54.1*	-0.131
C/C(=N\NC(=S)Nc1cccc(C)c1)c1ccccc1	0.59	-1.0	32.9*	-1.29
Cc1nnc(NC(=O)c2ccc3c(c2)C(=O)N(CCC(C)C)C3=O)s1	-0.5	-11.8	2.2	1.46
CCCOc1ccc(/C=N/NC(=O)CSCc2ccc([N+](=O)[O-])cc2)cc1OCC	-0.64	nt	nt	nt
CCn1c(=O)c(C(=O)CN2CCCc3ccccc32)c(N)n(Cc2ccccc2)c1=O	-0.24	0.6	6.0	-6.14*
O=C(NCc1ccccn1)Nc1ccc(Cl)c(Cl)c1	0.3	-9.4	46.5*	-2.65
c1ccc(Oc2cccc(OCCCn3cncn3)c2)cc1	-0.41	7.0	5.0	-0.884
O=C(CSCc1cccc(CSCC(=O)Nc2ccccc2)n1)Nc1ccccc1	1.17	3.5	-3.9	-6.8*
O=C(NCCCN1CCN(Cc2ccccc2)CC1)C1CCN(c2nnc(-n3cccc3)s2)CC1	1.42	5.8	-4.4	0.474
COc1ccc(S(=O)(=O)NCc2ccccn2)cc1	nt	-6.2	-5.6	0.827
Cc1ccc(C)c(N2CCN(S(=O)(=O)c3ccc4[nH]c(=O)c(=O)[nH]c4c3)CC2)c1	0.24	6.5	-1.7	-3.14
Cc1nc(CC(=O)c2c(C)cc(O)cc2O)cs1	-0.43	8.4	4.7	1.16
O=C(Nc1ccc2c(c1)OCO2)c1c(F)cccc1F	0.03	12.7	4.0	-3.3*
Nc1cc(=O)[nH]c(=O)n1CC1CC1	nt	nt	nt	0.954
CCOC(=O)c1cccc(NC(=O)Nc2cc(OC)ccc2OC)c1	-3.38*	-4.7	3.1	-0.101
CON1C(=O)C(=O)N(OC)C(C)(C)C1C (stereo not given)	-0.7	5.3	31.0*	-2.74
CCOC(=O)c1c(C)sc2c1N(C(=O)CCl)c1cc(Cl)ccc1S2	0.14	8.7	78.4*	-2.91
CC(C)CCN=Cc1c(O)n(-c2ccccc2)c(=O)c2ccccc12	0.27	6.2	38.9*	0.763

Screening data (PubChem BioAssay)
